Source: PubChem BioAssay
RXFP1 ag: RXFP1 (human) receptor agonism. HEK293T-RXFP1 cAMP TR-FRET, 30 min; response scale: percent of porcine relaxin response, buffer zero. Potency, µM (highest dose often 57.5 µM), most hits filed as activators. 370,000 compounds, 0.3% hits. AID 2676; note: nearly all actives have a fitted effect of over 60% in size
Target sequence (Q9HBX9 whole entry, looked up): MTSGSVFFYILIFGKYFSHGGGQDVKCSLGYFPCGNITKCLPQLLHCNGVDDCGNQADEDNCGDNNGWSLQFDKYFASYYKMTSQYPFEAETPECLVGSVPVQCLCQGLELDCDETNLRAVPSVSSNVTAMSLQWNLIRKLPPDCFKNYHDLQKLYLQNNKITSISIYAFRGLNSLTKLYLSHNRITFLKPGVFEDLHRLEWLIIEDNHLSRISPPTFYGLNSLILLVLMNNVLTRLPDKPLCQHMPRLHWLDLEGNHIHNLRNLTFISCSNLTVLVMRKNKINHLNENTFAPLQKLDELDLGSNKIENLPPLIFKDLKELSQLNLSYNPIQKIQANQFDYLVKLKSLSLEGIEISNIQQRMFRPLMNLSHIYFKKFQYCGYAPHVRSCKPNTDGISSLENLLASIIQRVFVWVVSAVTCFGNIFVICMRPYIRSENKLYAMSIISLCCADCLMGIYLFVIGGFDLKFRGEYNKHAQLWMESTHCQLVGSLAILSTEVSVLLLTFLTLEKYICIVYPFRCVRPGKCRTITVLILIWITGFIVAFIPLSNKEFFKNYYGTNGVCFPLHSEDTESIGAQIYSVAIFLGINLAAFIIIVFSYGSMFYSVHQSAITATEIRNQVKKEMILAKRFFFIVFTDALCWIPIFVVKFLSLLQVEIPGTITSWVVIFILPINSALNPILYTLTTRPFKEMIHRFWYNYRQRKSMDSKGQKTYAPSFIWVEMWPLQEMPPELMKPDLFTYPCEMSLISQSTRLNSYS
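Agonist response is measured as cAMP accumulation in an RXFP1-transfected HEK293T line under PDE4 inhibition. Values are scaled between buffer-only and 29 nM porcine relaxin, and EC50s come from standard Hill equation fits.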
GRP78 ERSR act: induces the endoplasmic reticulum stress response in human glioma cells. 420,000 compounds, 0.02% hits. Potency, µM, hits mostly activators. U87-MG GRP78 promoter luciferase reporter, 16 h. AID 602332; note: series mostly up to about 76 µM; nearly all actives have a fitted effect of over 35% in size
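Stably transfected U87-MG human glioma cells carrying a GRP78-based luminescent sensor were seeded at 1000 cells/well, pin-dosed with compounds and incubated 16 h. Luciferase reagent was then added, and end-point luminescence was read after 10 min at room temperature.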
RXFP1 antagonist: RXFP1 (human) relaxin receptor antagonism; HEK293-RXFP1, relaxin-stimulated cAMP HTRF, 30 min; hits give low values; 350,000 compounds, 0.59% hits; activity change, negative = inhibition, % at 57.5 µM;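 active = activity change of -60% or lower, but not beyond a set lower limit; inconclusive = change between -60% and -40%, or beyond the set limit; inactive = change above -40%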
KCNH2 WT inh: KCNH2 (human, wildtype) channel inhibition. AID 720551. 340,000 compounds, 0.37% hits. U2OS, BacMam KCNH2, thallium flux FluxOr; hits give low values. activity change, % at 1.84 µM. Q12809;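 active = maximum activity change below -70%; inconclusive = maximum activity change between -70% and -50%; inactive = maximum activity change above -50%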
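U2OS cells transduced with wild-type KCNH2 virus are loaded with FluxOr dye for 45 min, and thallium flux is measured in kinetic reads before and after stimulation buffer. Rate constants are normalized to DMSO controls.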
PTHR1 agonist: PTHR1 (human) receptor agonism; HEK293 GP2 PTHR1 cells, GloSensor cAMP luminescence, 1 h; Potency, µM (doses to about 115 µM), usual class: activators; 410,000 compounds, 0.075% hits; AID 743266; note: nearly all actives have a fitted effect of over 55% in size
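HEK-293-derived GP2 cells expressing PTHR1 and a GloSensor cAMP reporter, 3,000/well, plated overnight, given luciferin plus IBMX (each 0.5 mM as added) for 1 h at 37 °C, then compound for 1 h at 37 °C. Luminescence was read after 15 min at room temperature.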
KCNH2 3.1 inh: KCNH2 3.1 (human) potassium channel inhibition; U2OS KCNH2 3.1, thallium flux FluxOr; hits give low values; activity change, % (tested at about 1.8 µM); 340,000 compounds, 0.95% hits; AID 720553;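 active = maximum activity change below -70%; inconclusive = maximum activity change from -70% to -50%; inactive = maximum activity change above -50%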;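 note: thallium influx rate constant from kinetic fluorescence after stimulation buffer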
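U2OS cells transduced with KCNH2 3.1 mutant virus (1.77 x 10^8 /mL, 4 h), plated overnight at 37 C, loaded 45 min with FluxOr dye plus Red40 quencher. Thallium flux rate constant from kinetic reads after stimulation buffer, normalised to controls.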
Of the large screens only hits and unclear results are named; the others gave an inactive call. Rows were chosen to be rich in hits. Some 1.4% of all compounds tested hit in one or more screens of this group. Unless noted, calls come from the whole dose curve; as a rule, active = well fitted curve in the direction sought with a large enough effect; inconclusive = small, poorly fitted or top-dose-only effect, or another doubt; inactive = no such curve, though single readings can be large; an effect the other way counts as inactive or inconclusive.

Cc1cccc(C)c1NC(=O)CSc1ncc2c(n1)-c1ccc(Cl)cc1N(Cc1ccccc1)S2(=O)=O	RXFP1 ag 10µM (no result: KCNH2 WT inh, KCNH2 3.1 inh)
CN(C)c1nc(Cl)nc(N(C#N)CCOc2ccccc2)n1	KCNH2 3.1 inh -83
Cc1ccc(S(=O)(=O)N2CCOC2CNC(=O)C(=O)NCC(C)C)cc1 (stereo unspecified)	none
O=C(O)c1cccc(N/N=C/c2cccc3ccccc23)c1	KCNH2 3.1 inh -72.7
Cc1cccc(Nc2c3c(nc4nncn24)CCC3)c1	none (no result: GRP78 ERSR act, KCNH2 WT inh, KCNH2 3.1 inh)
Cc1ccc(C(=O)O/N=C\c2ccc(N3CCCCC3)c([N+](=O)[O-])c2)cc1	GRP78 ERSR act inconclusive, KCNH2 3.1 inh -77
Cc1ncc(CO)c2cc(C(=O)Nc3ccccc3Cl)c(=Nc3cccc(C(N)=O)c3)oc12	none
CCN1C(=O)[C@H]2[C@@H](c3ccc(-c4cc(C(C)=O)cs4)cc3)N3CCC[C@@]3(C(=O)OC)[C@H]2C1=O	none (no result: RXFP1 antagonist)
COC(=O)COc1cc(OCC(=O)OC)c2c(C)c(Cl)c(=O)oc2c1	none
C/C(=N\NC(=O)CSc1nc2ccccc2o1)c1cccc(O)c1	KCNH2 3.1 inh -115.9
CS(=O)(=O)Nc1cccc(-c2nc(NCc3cccnc3)c3ccccc3n2)c1	none (no result: RXFP1 ag, RXFP1 antagonist, KCNH2 WT inh, PTHR1 agonist, KCNH2 3.1 inh)
Oc1ccc(-c2nc3ccc(Cl)cn3c2Nc2ccc(Cl)cc2)cc1	RXFP1 antagonist -67.1 (no result: KCNH2 WT inh, KCNH2 3.1 inh)
O=C(OCc1cn([C@H]2C[C@H](c3ccc(Cl)cc3)N(C(=O)C3CCCCC3)C[C@@H]2O)nn1)c1ccccc1	KCNH2 3.1 inh -81.8 (no result: RXFP1 ag)
O=C(Nc1ccc(Cl)c([N+](=O)[O-])c1)ONC1=NCCCCC1	none
O=S(=O)(c1ccc(F)cc1)N1CCC(n2cnc3ccccc32)CC1	none
CCn1c(/C=C/c2ccccc2)nc2ccccc21	none
Cc1ccc(NC(=O)c2ccccc2-c2ccccc2C(=O)O)cc1	none
Cc1cc(OCCN2CCC(Cc3ccccc3)CC2)ccc1[N+](=O)[O-]	KCNH2 3.1 inh -71.0
Cc1ccc(Cn2c(=N)c(C(=O)NC3CCCCC3)cc3c(=O)n4ccccc4nc32)cc1	none
Fc1cccc(NC(=S)Nc2ccc(Br)cc2)c1	none
Cc1cccnc1NC(=O)c1ccc(Cl)c(S(=O)(=O)N2CCCCC2)c1	none
COc1ccc(C2NC(=S)NC(C)=C2C(=O)N2CCOCC2)cc1 (stereo unspecified)	KCNH2 WT inh -278
CN1CCN(Cc2cccc(Oc3ccccc3)c2)CC1	none
COc1cccc(-c2nn(C)c3sc(C(=O)NCc4ccc5c(c4)OCO5)cc23)c1	KCNH2 3.1 inh -92 (no result: RXFP1 antagonist)
O=C(COC(=O)c1cccnc1)Nc1ccccc1	none
COc1ccc(Nc2nc(-c3ccccc3O)nc3ccccc23)cc1	none
COC(=O)[C@@H]1CCCN1Cc1c(C(=O)N2CCCCC2)nc2c(C)cccn12	none
CCOC(=O)C1CCCN(CC(O)COc2ccccc2C(C)=O)C1 (stereo unspecified)	none
O=C1/C(=C\c2ccccn2)SC(=S)N1c1ccc(S(=O)(=O)Nc2nccs2)cc1	RXFP1 antagonist -81
O=c1[nH]nc(CNc2cccc(C(F)(F)F)c2)c2ccccc12	none
COc1ccc(CNCCC(c2ccc3c(c2)OCO3)c2ccccc2OC)cc1 (stereo unspecified)	RXFP1 antagonist -72.2 (no result: KCNH2 WT inh, KCNH2 3.1 inh)
Cc1nn2c(NCCN3CCOCC3)c3c(nc2c1-c1ccccc1)CCCC3	RXFP1 antagonist inconclusive
COc1ccc(C(C)=O)cc1Cn1cnc2c(cnn2C)c1=O	RXFP1 ag 13µM
Cc1nc(N2CCN(c3ccccn3)CC2)c2c(C)c(C(=O)Nc3ccc(F)cc3F)sc2n1	KCNH2 3.1 inh -93
COc1ccc(-c2[nH]ncc2CN2CCN(c3ccc(F)cc3)CC2)cc1	none
CC(=O)NN=C1CCC(c2ccccc2)CC1 (stereo unspecified)	KCNH2 WT inh -88.2
O=C(NC(=S)Nc1ccccc1Br)c1ccc2c(c1)OCO2	KCNH2 WT inh inconclusive
CC1(C(=O)O)CCC2(C)CCC3(C)C(=CC(=O)C4C5(C)CCC(=O)C(C)(C)C5CCC43C)C2C1 (stereo unspecified)	none (no result: RXFP1 ag)
COc1ccc(-n2nc(C(=O)N3CCN(c4cccc(C)c4)C(C)C3)c3c4ccccc4n(C)c3c2=O)cc1 (stereo unspecified)	none (no result: GRP78 ERSR act, KCNH2 WT inh, KCNH2 3.1 inh)
CC[C@@H]1CC=C[C@H]2[C@H]1C(=O)N(Cc1ccccc1)[C@H]2c1ccc(C(F)(F)F)cc1	KCNH2 3.1 inh -77 (no result: RXFP1 antagonist)
O=[N+]([O-])c1ccc(OCCN2CCNCC2)cc1	KCNH2 3.1 inh -74
O=C(Nc1ccccc1)c1nnsc1S(=O)c1ccc(Cl)cc1 (stereo unspecified)	RXFP1 antagonist -105
CCOc1ccc(NC(=O)CN(C)C(=O)c2ccc(N3CCCC3)c([N+](=O)[O-])c2)cc1OCC	none
COc1ccc(O)c(-c2[nH]ncc2C(=O)c2cccc(C)c2)c1	KCNH2 3.1 inh -109
O=C(c1ccc(Cl)cc1)C1CCCN(Cc2cnn(-c3ccccc3)c2)C1 (stereo unspecified)	KCNH2 WT inh -78, KCNH2 3.1 inh -88
OCC1(CCc2ccccc2)CCN(C/C=C/c2ccccc2)CC1	KCNH2 WT inh -135, KCNH2 3.1 inh -107
CC(=O)N1CCC2(CCCN(c3ccccn3)C2)CC1	none (no result: RXFP1 ag, RXFP1 antagonist, KCNH2 WT inh, PTHR1 agonist, KCNH2 3.1 inh)
Cc1ccc(CN2C(=O)CC(c3ccc(Cl)cc3)c3c(C)nn(-c4nc(C)cc(C)n4)c32)cc1 (stereo unspecified)	none (no result: KCNH2 WT inh, KCNH2 3.1 inh)
COc1ccc(S(=O)(=O)NNC(=O)c2cccs2)cc1	KCNH2 3.1 inh -104.0
CCc1noc(C)c1C(=O)NCCN1C(=O)S/C(=C\c2ccccc2F)C1=O	KCNH2 3.1 inh -77 (no result: RXFP1 ag)
OCC1(Cc2ccccc2Cl)CCN(C/C=C/c2ccccc2)CC1	none
CC(=O)Nc1ccc(S(=O)(=O)NCC(=O)OCC(=O)Nc2sccc2C(N)=O)cc1	PTHR1 agonist inconclusive
NC(=O)CSc1cn(Cc2cccc(F)c2)c2ccccc12	none
O=C(CCCCCCCC(=O)c1ccccc1)c1ccccc1	PTHR1 agonist inconclusive
COc1cc2[nH]c(=S)n(CC3CCCO3)c(=O)c2cc1OC (stereo unspecified)	RXFP1 antagonist -94
C=CCNC(=O)CC1C(=O)NCCN1Cc1ccc(-c2ccccc2)cc1 (stereo unspecified)	none (no result: KCNH2 WT inh)
CC1CCCCN1C(=O)c1ccc(NC(=O)c2ccccc2Cl)cc1 (stereo unspecified)	KCNH2 WT inh -202, KCNH2 3.1 inh inconclusive
